According to PubChem BioAssay AID624483 (NMMLSC, 2012):
Hit rate of the full screen: of about 360,000 compounds, about 11,000 (3.1%) were called active. About 2% were inconclusive and are not listed. No stated cut-off is given here; in the data, active means fluorescence intensity above about 16000; inconclusive means no clear call, values can overlap the other calls; inactive means below that. The entries come from a sample that favours actives as a whole.

Test: counter-screen for toxin protease inhibitors: compound fluorescence, primary screen, artefact control for toxin protease inhibitor project, biochemical, multiplex microsphere, HTS (AID 624483)
Conditions: compound autofluorescence counterscreen, microsphere flow cytometry; hits give high values

Row | SMILES | fluorescence intensity
1 | CC(C)CCOc1ccc(C(=O)Nc2cc(S(=O)(=O)N3CCOCC3)ccc2N2CCOCC2)cc1 | 3010 (inactive)
2 | CNC(=S)NNC(=O)c1cccn(Cc2ccccc2)c1=O | 4620 (inactive)
3 | Cc1csc(SCC(=O)Nc2ccc(C)c(S(=O)(=O)N(C)C)c2)n1 | 3940 (inactive)
4 | CCOC(=O)N1CCN(C(=O)Cc2ccc(-n3c(=S)[nH]c4ccccc4c3=O)cc2)CC1 | 10600 (inactive)
5 | O=C1CCc2cc(S(=O)(=O)N3CCC(C(=O)NCc4ccccc4Cl)CC3)ccc2N1 | 5010 (inactive)
6 | CC(O)(c1cccc(F)c1)c1nc(-c2ccc3c(c2)OCO3)cs1 (stereo not drawn) | 3850 (inactive)
7 | Cc1cccc(NC(=S)N2CCC(O)CC2)c1C | 4400 (inactive)
8 | O=C(Nc1ccccc1N1CCN(C(=O)c2ccccc2)CC1)c1ccc2c(c1)OCO2 | 23400 (active)
9 | CCOc1ccccc1N1C(=O)CC(Sc2nccc(C)n2)C1=O (stereo not drawn) | 4180 (inactive)
10 | COc1ccc(CC(=O)NCc2nnc(SCC(=O)Nc3nccs3)n2C)cc1 | 4710 (inactive)
11 | O=C(NCc1cccnc1)c1cc(C2CCCN(C(=O)C3CCCCC3)C2)on1 (stereo not drawn) | 3680 (inactive)
12 | CC(Oc1ccccc1F)C(=O)NN (stereo not drawn) | 2470 (inactive)
13 | CCCC(=O)N1CCC1(C)C(=O)NS(=O)(=O)c1ccc(Cl)cc1 (stereo not drawn) | 2920 (inactive)
14 | CCc1ccc([C@@H]2CC(=O)[C@@H]3CN(S(=O)(=O)c4ccc(C)cc4)[C@H](c4ccc(Cl)cc4)C[C@@H]3N2S(=O)(=O)c2ccc(C)cc2)cc1 | 6290 (inactive)
15 | CC(C)CN(C(=O)Cn1c(=O)cnc2ccccc21)C1CCS(=O)(=O)C1 (stereo not drawn) | 7550 (inactive)
16 | C=CCn1c(CC(=O)Nc2cccc(OC)c2)nnc1SCC(=O)NC1CCCCC1 | 21000 (active)
17 | O=C(O)CSc1c2c(nc3cc(C(=O)Nc4cccc(C(F)(F)F)c4)ccc13)CCCC2 | 5110 (inactive)
18 | Cn1cccc1C1(C(F)(F)F)NCCNC1=O (stereo not drawn) | 20400 (active)
19 | CCn1c(=O)cc(OCC(=O)NCCCN2CCN(c3cccc(Cl)c3)CC2)c2ccccc21 | 20500 (active)
20 | CC(C)CCC(C)NC(=O)c1ccc2nccnc2c1 (stereo not drawn) | 4050 (inactive)
21 | Cc1nn(Cc2ccccc2)c(C)c1C(=O)NCCCN1CCCC1=O | 3680 (inactive)
22 | COc1cccc(C2/C(=C(/O)c3ccc(F)cc3)C(=O)C(=O)N2CCN(C)C)c1 (stereo not drawn) | 4550 (inactive)
23 | COC(C[C@@H](O)[C@H](C)[C@H](O)COCc1ccccc1)OC | 4260 (inactive)
24 | Cc1ccc(C(=O)NC2CCN(C(=O)N3CCOCC3)CC2)cc1 | 9950 (inactive)

Row | SMILES | fluorescence intensity
25 | CCOc1cccc(-c2nn3c(-c4ccccn4)nnc3s2)c1 | 16800 (active)
26 | CN(C)/C=C(\C#N)C(=O)c1cccnc1Oc1cccc(F)c1 | 15200 (inactive)
27 | COc1ccc(C(=O)CSc2nnc(COc3ccccc3)n2Cc2ccco2)cc1 | 23900 (active)
28 | COC(=O)[C@]12CCCCC=C1N(CCC1=CCCCC1)C(=O)[C@H](CC(=O)NCC1CCCCC1)C2 | 4280 (inactive)
29 | COc1ccc(NC(=O)COC(=O)c2n[nH]c3ccccc23)c(OC)c1 | 5180 (inactive)
30 | Cc1ccc(SCC(=O)NC(=O)NCc2ccco2)c(C)c1 | 19200 (active)
31 | CCOC(=O)C1CCN(Cc2ccc(-c3ccccc3)cc2)CC1 | 3660 (inactive)
32 | CCCCc1c(O)nc2n(c1=O)CCS2 | 22100 (active)
33 | COc1cccc(C(=O)Nc2cc3c(cc2Br)OCCCO3)c1 | 7110 (inactive)
34 | CN(C1CCS(=O)(=O)C1)S(=O)(=O)c1ccc2ccccc2c1 (stereo not drawn) | 5860 (inactive)
35 | Fc1cccc(Cc2c(-c3ccc(Cl)cc3)nc3ccc(Cl)cn23)c1 | 8180 (inactive)
36 | COc1cc(NS(=O)(=O)c2ccccc2)ccc1-n1nc(C)cc1C | 17700 (active)
37 | COc1ccc(-c2csc(Nc3cccc(C)n3)n2)cc1OC | 3770 (inactive)
38 | CCCNC(=O)C1(C)CCN(Cc2ccc(Cl)c(Cl)c2)C1 (stereo not drawn) | 4070 (inactive)
39 | CCCn1nc2cc(C(=O)NCc3ccccc3)ccc2c1OCC | 4050 (inactive)
40 | Cc1cn([C@H]2C[C@H](O)[C@@H](/C=C/C(=O)NCCCc3ccccc3)O2)c(=O)[nH]c1=O | 4330 (inactive)
41 | Cn1c(=O)oc2cc(S(=O)(=O)NCCC(=O)NCc3ccccc3Cl)ccc21 | 4110 (inactive)
42 | COc1cccc(C(=O)OCc2cc(=O)oc3c(C)c(C)ccc23)c1OC | 5450 (inactive)
43 | CC(C)(C)OC(=O)N(Cc1ccccc1)Cc1ccc(OCc2cccc(NC(=O)c3ccccc3)c2)cc1 | 3640 (inactive)
44 | O=C(COC(=O)CCc1ccc(S(=O)(=O)N2CCOCC2)cc1)Nc1cccc(Cl)c1 | 4250 (inactive)
45 | Cc1ccc(NC(=O)NC2CCCCC2)cc1S(=O)(=O)N1CCOCC1 | 3370 (inactive)
46 | CCOc1ccccc1N=C1NC(=O)CS1 | 23300 (active)
47 | CC1CCc2c(sc3nc4n(c(=O)c23)CCS4)C1 (stereo not drawn) | 8310 (inactive)
48 | COc1ccccc1NC(=O)CC(NCCN(C)C)C(=O)O (stereo not drawn) | 15400 (inactive)

Row | SMILES | fluorescence intensity
49 | O=S1(=O)CC(N2CCN(Cc3ccccc3F)CC2)CN1Cc1cn(Cc2cccc(C(F)(F)F)c2)nn1 (stereo not drawn) | 4150 (inactive)
50 | O=C(NC(c1ccc(-c2ccccc2)cc1)c1cnccn1)C1CCN(CCOc2ccc(Cl)cc2Cl)CC1 (stereo not drawn) | 4380 (inactive)
51 | Cc1oc(-c2cccc(Cl)c2)[n+]([O-])c1C | 3960 (inactive)
52 | O=c1c([N+](=O)[O-])cc(C(F)(F)F)cn1Cc1cccc(Cl)c1 | 22600 (active)
53 | O=[N+]([O-])c1ccc(CN2CC(N3CC=CC3)CS2(=O)=O)cc1 (stereo not drawn) | 6550 (inactive)
54 | CCOC(=O)C1CCN(S(=O)(=O)c2cc(F)ccc2OC)CC1 | 4720 (inactive)
55 | CN(C)c1ccc(C(CC(=O)O)C(=O)O)cc1 (stereo not drawn) | 1950 (inactive)
56 | COc1ccc(OCCCC(=O)OC(C)C(=O)Nc2ccccc2[N+](=O)[O-])cc1 (stereo not drawn) | 3940 (inactive)
57 | O=C(COc1ccccc1Cl)N1N=C(c2cccs2)CC1c1ccco1 (stereo not drawn) | 3750 (inactive)
58 | COC(=O)c1ccc(S(=O)(=O)N2CCc3ccccc3C2)cc1 | 3480 (inactive)
59 | O=C(CSc1nnc(-c2ccccn2)n1-c1ccccc1)Nc1ccc2c(c1)OCO2 | 2680 (inactive)
60 | Fc1ccccc1OCCCCn1cncn1 | 5750 (inactive)
61 | O=C(NCc1ccco1)c1ccc(Cn2c(=O)c3sccc3n(Cc3ccc(F)cc3)c2=O)cc1 | 5200 (inactive)
62 | Cc1ccc(NC2=NC(c3ccccc3)n3c(nc(C)cc3=O)N2)cc1 (stereo not drawn) | 3910 (inactive)
63 | Cc1ccc(-c2noc(CC(c3ccccc3)c3ccccc3)n2)cc1 | 4240 (inactive)
64 | CC1(C)CC(O)C(CCC(O)c2ccccc2)C(C)(C)N1 (stereo not drawn) | 2520 (inactive)
65 | O=[N+]([O-])c1c(NCCO)cc(Sc2nc3ccccc3s2)c2nonc12 | 16100 (active)
66 | O=C(Nc1cccc(OCC(=O)N2CCOCC2)c1)C1CCCCC1 | 23600 (active)
67 | COc1ccc(-c2[nH]nc3c2C(c2ccncc2)C(C#N)=C(N)O3)cc1 (stereo not drawn) | 3830 (inactive)
68 | CCOc1ccc(C(=O)NCCCN2CCCC2=O)cc1 | 3040 (inactive)
69 | CCn1c(O)c2ccc(C(=O)N=NC(=O)c3cccnc3)cc2c1O | 22400 (active)
70 | CCOc1ccc(NC(=O)c2ccc(NC(=O)COC(=O)c3ccc(NC(=O)CC#N)cc3)cc2)cc1 | 4430 (inactive)
71 | CC12CN3CC(C)(CN(C1)C3c1cccs1)C2 (stereo not drawn) | 8490 (inactive)
72 | Cc1ccc(C(C)NC(=O)Cn2nc(C)c([N+](=O)[O-])c2C)cc1 (stereo not drawn) | 8570 (inactive)

Row | SMILES | fluorescence intensity
73 | Cc1oc2c(c1C(=O)N1CCOCC1)C(=O)c1ccccc1C2=O | 5580 (inactive)
74 | Cc1ccc(S(=O)(=O)NCC(=O)N2CCOCCOCCOCCOCC2)cc1 | 3170 (inactive)
75 | CC(C)C[C@@H](COCc1ccc(Cl)cc1)N1CCN(C(=O)c2ccc(Cl)cc2Cl)CCC1=O | 4700 (inactive)
76 | Cc1ccccc1S(=O)(=O)NC(=O)C1(C)CCN1C(=O)C1(c2ccccc2)CCCC1 (stereo not drawn) | 2830 (inactive)
77 | COc1ccc(NC2=CC(=S)NC(C)(C)C2)cc1 | 26300 (active)
78 | O=C1c2cccnc2C(Nc2ccc(S(=O)(=O)N3CCCCCC3)cc2)N1Cc1ccccc1 (stereo not drawn) | 21600 (active)
79 | COc1cc(Cl)cc(C2NC(=O)NC(C)=C2C(=O)NCc2ccccc2)c1O (stereo not drawn) | 6250 (inactive)
80 | CN(C(=O)CN1CCN(c2cc(-c3ccc(OCc4ccccc4)cc3)ncn2)CC1)c1ccccc1 | 2960 (inactive)
81 | Cc1cc2oc3ccc(NCCC4CCCN4C)cc3c(=O)c2cc1C (stereo not drawn) | 5120 (inactive)
82 | COc1ccc(Br)c(Cn2c(C)c(C(=O)NCc3cccs3)sc2=O)c1 | 5140 (inactive)
83 | CC(=O)N1CCN(C(=O)c2cc(-c3ccc(C)o3)nc3ccccc23)CC1 | 7930 (inactive)
84 | CC(C)c1ccc(CC(=O)N2CCC2(C)C(=O)NS(=O)(=O)c2ccc(C(C)(C)C)cc2)cc1 (stereo not drawn) | 2850 (inactive)
85 | CN(c1cccc(NC(=O)Nc2ccc(Cl)cc2)c1)S(C)(=O)=O | 16900 (active)
86 | N#C/C=C\Oc1ccc(Cl)cc1N | 23100 (active)
87 | Brc1ccc(C2=CC(c3ccco3)n3ncnc3N2)cc1 (stereo not drawn) | 9350 (inactive)
88 | Cc1cc(Br)cn2c(Cc3ccsc3)c(-c3ccc(C#N)cc3)nc12 | 4980 (inactive)
89 | CCC1=C(C(=O)OC)C(c2cc(OC)ccc2OC)C(C#N)=C(N)O1 (stereo not drawn) | 21500 (active)
90 | Cc1cc(=O)oc2c1ccc1ccccc12 | 3640 (inactive)
91 | Nn1c(SCC(=O)Nc2nccs2)nnc1-c1ccco1 | 6070 (inactive)
92 | COC(=O)[C@]12CCCCC=C1N(CCC1=CCCCC1)C(=O)[C@H](CC(=O)N1CCSCC1)C2 | 5780 (inactive)
93 | Cc1nnsc1C(=O)Nc1cccc(Cl)c1C | 4480 (inactive)
